# Calls of active or inactive are those of the source. The call rests on the fitted dose curve; in most records, active means well fitted curve in the direction sought with a large enough effect; inactive means no such curve, though single readings can be large or run the other way.
# Target: Alpha-galactosidase A (Homo sapiens) (UniProt P06280)
# Assay: Counterscreen for Glucocerebrosidase Inhibitors: qHTS Assay for Human alpha-Galactosidase at pH 4.5 (AID 992)
# Conditions: purified enzyme, fluorogenic substrate; series mostly up to 76.9 µM
# From the text: NIH Chemical Genomics Center [NCGC]
# NIH Molecular Libraries Screening Centers Network [MLSCN]
# PI Name: Zheng, Wei [NIH]
# Alpha-galactosidase is a homodimeric glycoprotein that hydrolyzes the terminal alpha-galactosyl moieties from glycolipids and glycoproteins. Deficiency of this enzyme results in Fabry Disease with progressive accumulation of globotriaosylceramide and other glycosphingolipids in vascular endothelial cells that causes renal failure, myocardial infarction and stroke, and premature death in patients. It has reported that the improper folding and trafficking of alpha-galactosidase resulted from the genetic mutations may account for a significant numbers of Fabry patients. […] We optimized this alpha-galactosidase assay in 1536-well plate format for identifying the novel small molecule inhibitors with the structures other than the sugar analogs in order to develop the new pharmacological chaperones.
# NCGC Assay Protocol Summary:
# This is a fluorogenic enzyme assay with 4-Methylumbelliferyl alpha-D-galactopyranoside as the substrate and human […] as the enzyme preparation. Upon the hydrolysis of this fluorogenic substrate, the resulting product, […]. 4-Methyllumbelliferone, can be excited at 365 nm and emits at 440 nm which can be detected by a standard fluorescence plate reader. Data were normalized to the controls for basal activity (without enzyme) and 100% activity (with enzyme). In the AC50 values were determined from concentration-response data modeled with the standard Hill equation.
# Assay buffer: 50 mM citric acid, 0.005% Tween-20, pH 4.5. (pH 4.5 is an optimal condition for this enzyme assay)
# 1536-well assay protocol for the human alpha-galactosidase:
# (1) Add 2 ul/well of enzyme (2 nM final)
# (2) Add 23 nL compounds in DMSO solution. The final titration was 0.7 nM to 77 uM.
# (3) Add 1 ul of substrate (80 uM final)
# (4) Incubate at room temperature for 20 min.
# (5) Add 2 ul stop solution (1M NaOH and 1M Glycine mixture, pH 10)
# (6) Detect the assay plate in a ViewLux plate reader (PerkinElmer) with Ex=365 nm and Em=440nm.
# Keywords: Alpha-galactosidase, Fabry Disease, pharmacological chaperone, chaperone therapy, high throughput screening, alpha-galactosidase inhibitor, MLSMR, MLSCN, NIH Roadmap, qHTS and NCGC
# Chain of Alpha-galactosidase A (Homo sapiens) (P06280 whole entry, looked up): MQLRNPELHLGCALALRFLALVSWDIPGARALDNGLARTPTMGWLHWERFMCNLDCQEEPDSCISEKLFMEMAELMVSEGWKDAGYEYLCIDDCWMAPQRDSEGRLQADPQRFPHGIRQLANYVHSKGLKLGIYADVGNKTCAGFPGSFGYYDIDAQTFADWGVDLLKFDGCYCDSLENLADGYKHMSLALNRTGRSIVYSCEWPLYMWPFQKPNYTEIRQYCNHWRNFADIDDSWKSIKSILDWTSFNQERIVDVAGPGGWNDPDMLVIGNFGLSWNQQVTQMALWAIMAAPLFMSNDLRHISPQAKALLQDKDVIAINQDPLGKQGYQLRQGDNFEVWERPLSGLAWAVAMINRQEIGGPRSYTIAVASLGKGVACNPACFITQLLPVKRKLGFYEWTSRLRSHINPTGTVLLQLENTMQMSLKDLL
row,SMILES,outcome
1,CCCCNc1ccc(C(=O)OCCN(C)C)cc1,inactive
2,C(=C\c1ccccc1)/CN1CCN(C(c2ccccc2)c2ccccc2)CC1,inactive
3,CN(C)CCCN1c2ccccc2Sc2ccc(C(F)(F)F)cc21,inactive
4,CN(C(=O)CCCOc1ccc2[nH]c(=O)ccc2c1)C1CCCCC1,inactive
5,CCN1CCc2nc(N)oc2CC1,inactive
6,NC(=O)N1c2ccccc2C=Cc2ccccc21,inactive
7,CCN(CC)CCOCCOC(=O)C1(c2ccccc2)CCCC1,inactive
8,CN(C)CCN(Cc1cccs1)c1ccccn1,inactive
9,O=C(CCCN1CCC(O)(c2cccc(C(F)(F)F)c2)CC1)c1ccc(F)cc1,inactive
10,O=C(O)CCCCCCCC(=O)O,inactive
11,Nc1ncn([C@@H]2O[C@H](CO)[C@@H](O)[C@H]2O)c(=O)n1,inactive
12,Cc1nc2ccccn2c(=O)c1CCN1CCC(C(=O)c2ccc(F)cc2)CC1,inactive
13,CN(C)CC/C=C1\c2ccccc2COc2ccccc21,inactive
14,CCn1cc(C(=O)O)c(=O)c2cc3c(cc21)OCO3,inactive
15,CNCCCN1c2ccccc2CCc2ccccc21,inactive
16,O=c1[nH]c(=O)n([C@H]2C[C@H](O)[C@@H](CO)O2)cc1Br,inactive
17,CCCOc1ccccc1-c1nc2n[nH]nc2c(=O)[nH]1,inactive
18,CCN(CC)CC(=O)Nc1c(C)cccc1C,inactive
19,COC(=O)[C@@H](N)Cc1ccc(O)c(O)c1,inactive
20,Cc1ccc(=O)n(-c2ccccc2)c1,inactive

row,SMILES,outcome
1,C[N+](C)(C)CCOC(N)=O,inactive
2,COc1cc2c(cc1OC)-c1cc(=Nc3c(C)cc(C)cc3C)n(C)c(=O)n1CC2,inactive
3,CC(C)[N+](C)(CCOC(=O)C1c2ccccc2Oc2ccccc21)C(C)C,inactive
4,C[N+](C)(C)CCOC(=O)CCC(=O)OCC[N+](C)(C)C,inactive
5,COC(=O)[C@H]1[C@H]2C[C@@H]3c4[nH]c5cc(OC)ccc5c4CCN3C[C@H]2C[C@@H](OC(=O)c2cc(OC)c(OC)c(OC)c2)[C@@H]1OC,inactive
6,C[C@]12CCC(=O)C=C1CC[C@@H]1[C@@H]2C(=O)C[C@@]2(C)[C@H]1CC[C@]2(O)C(=O)CO,inactive
7,CCc1cccc(N(C)C(N)=Nc2cccc3ccccc23)c1,inactive
8,CCO/C([O-])=N/c1c[n+](N2CCOCC2)no1,inactive
9,CCCCNc1c(C(=O)OCC)c(C)nc2c1cnn2CC,inactive
10,c1cc(CN2CCCCC2)cc(OCCCNc2nc3ccccc3s2)c1,inactive
11,CN/C(=C\[N+](=O)[O-])NCCSCc1ccc(CN(C)C)o1,inactive
12,Cc1ccc(Cl)c(Nc2ccccc2C(=O)O)c1Cl,inactive
13,CN=C(NC#N)NCCSCc1nc[nH]c1C,inactive
14,C[C@H](CS)C(=O)N1CCC[C@H]1C(=O)O,inactive
15,CCNC(=O)N1CCN(CCCC(c2ccc(F)cc2)c2ccc(F)cc2)CC1,inactive
16,CC(=O)Nc1nnc(S(N)(=O)=O)s1,inactive
17,COc1cc(Cc2cnc(N)nc2N)cc(OC)c1OC,inactive
18,Cc1ccc(S(=O)(=O)NC(=O)NN2CCCCCC2)cc1,inactive
19,CN(C)CCOC(=O)COc1ccc(Cl)cc1,inactive
20,Nc1nc(N)c2nc(-c3ccccc3)c(N)nc2n1,inactive
